High-throughput results deposited in PubChem BioAssay by Broad Institute.
Shh pathway inh: Sonic Hedgehog pathway inhibition; Shh-LIGHT2 Gli-luciferase reporter, 30 h; inhibition, % (test concentration not listed); 2.1% of 22,000 active;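 active means mean inhibition across valid replicates above about 65%, limit read from the data; inconclusive means mean under the limit, yet half or more replicates past it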;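 further: pathway switched on by Shh-conditioned medium diluted 1 in 25 in low serum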
PD-1 reverse act: reversal of PD-1 mediated T-cell inhibition; primary human CD4 T cells, PD-L1 beads, CellTiter-Glo 96 h; activation, % (concentration not given with the values); 29,000 tested, under 10 active; call rule not given here;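 further: 0% = median vehicle wells and 100% = positive control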
NOMO-1 viab: STK33 inhibitor candidate reducing NOMO-1 cell viability | NOMO-1 AML viability, CellTiter-Glo luminescence, 72 h | inhibition, % (test concentration not listed) | 7.5% of 37,000 active | AID 2330; in the data active means inhibition above about 80%; inconclusive means no clear call, values can overlap the other calls
Starred values were filed as active, the others as inactive; ? = inconclusive; · = no result given. Sampled rows, rich in hits. Any-hit rate of the full collection: about 7.7%.

SMILES	Shh pathway inh	PD-1 reverse act	NOMO-1 viab
O=C(O)CSc1nc2cc(N3CCOCC3)c(F)cc2[nH]1	·	1.4	26.9
C[C@H](CO)N1C[C@H](C)[C@H](CN(C)Cc2ccc(C(=O)Nc3ccccc3N)cc2)Oc2c(NC(=O)Nc3ccc(C(F)(F)F)cc3)cccc2C1=O	·	-2.0	60.2
C[C@H]1CN([C@@H](C)CO)C(=O)c2cccc(NC(=O)NC3CCCCC3)c2O[C@H]1CN(C)S(=O)(=O)c1ccc(F)cc1	103.3*	0.7	33.6
O=C(CSc1nc(-c2ccccc2)cs1)Nc1ccccc1	·	-3.2	-9.5
Cc1ccc(C)c(C(Nc2ccccn2)c2cc(Cl)c3cccnc3c2O)c1 (configuration not stated)	·	-9.9	113.3*
COc1ccc(N(Cc2cc3cc(C)ccc3[nH]c2=O)C(=O)c2ccccc2)cc1	·	-3.7	21.9
COC(=O)c1cccc(NC(=O)CN(c2ccc(F)c(Cl)c2)S(C)(=O)=O)c1C	·	-2.3	105.9*
COCCNC(=O)c1ccccc1-c1nc(-c2ccc(Cl)cc2)no1	·	1.5	36.8
CN1C=C(c2ccccc2)N(c2ccccc2)C1	-38.2	1.1	10.6
C[C@H]1CN([C@@H](C)CO)C(=O)c2cc(NC(=O)Nc3cccc4ccccc34)ccc2O[C@@H]1CN(C)Cc1ccc(Oc2ccccc2)cc1	13.8	-4.4	121.2*
NC(=O)c1c(NC(=O)COc2cccc(C(F)(F)F)c2)sc2c1CCC2	·	2.4	1.8
COc1ccc(NC(=O)CC(=O)CSc2ccccc2)cc1	-1.5	-2.1	112.3*
Cc1ccc(S(=O)(=O)Nc2ccc3c(c2)CC(=O)N([C@@H](C)CO)C[C@@H](C)[C@@H](CN(C)Cc2ccc(C(=O)Nc4ccccc4N)cc2)O3)cc1	·	1.1	109.3*
N#Cc1c(C(F)(F)F)cc(-c2cccs2)nc1S/C=C/C(=O)c1ccccc1	-26.4	-2.8	115.9*
COc1cc(NC(=O)COc2cccc(C)c2C)ccc1NC(=O)c1ccccc1Cl	·	1.1	25.7
Cc1ccc(-c2nc3ccccc3s2)cc1NC(=O)COc1cccc(C)c1C	·	1.5	89.3*
COc1cc(C[C@@H]2COC(c3ccc(O[C@@H]4O[C@H](CO)[C@@H](O)[C@H](O)[C@H]4O)c(OC)c3)[C@@H]2CO)ccc1O[C@@H]1O[C@H](CO)[C@@H](O)[C@H](O)[C@H]1O (some centres not stated)	-0.9	-0.9	3.9
CC1=CC(C)C2(COC(=O)NC3CCCCC3)COC3(CCCC3)C1C2C (configuration not stated)	·	0.6	113.2*
O=C(/C=N/O)Nc1cc(C(F)(F)F)cc(C(F)(F)F)c1	69.4*	1.0	116.4*
Cc1ccc(N(C(C)C(=O)Nc2cccc([N+](=O)[O-])c2)S(C)(=O)=O)cc1C (configuration not stated)	·	·	3.1
Cc1cc(=O)[nH]c(SCCOc2ccccc2C#N)n1	·	-0.3	-17.2
COc1ccc(-c2nn(-c3ccccc3)cc2C2NC(=O)NC(C)=C2C(=O)OCc2ccccc2)cc1 (configuration not stated)	·	-3.2	20.1
Nc1cccc(-c2cc3c(Oc4cccc(O)c4)ncnc3[nH]2)c1	-7.7	-1.6	91.0*
C=C(C)C1Cc2cc(C(C)=O)ccc2O1 (configuration not stated)	-16.8	·	·
O=C(O)CCc1ccc(-c2ccc(F)cc2)n1-c1cccc(C(=O)O)c1	·	2.9	-28.6
SMILES	Shh pathway inh	PD-1 reverse act	NOMO-1 viab
COc1ccc2c(c1)CCC1C2CCC2(C)C(=O)CCC12 (configuration not stated)	16.0	-0.9	24.2
O=C(COc1ccc(Cl)cc1Cl)Nc1cccc(-c2nnc(-c3ccccc3)o2)c1	·	-6.6	114.1*
COc1ccc(S(=O)(=O)N(C)C[C@@H]2Oc3ccc(NC(=O)Nc4ccc(C(F)(F)F)cc4)cc3CC(=O)N([C@H](C)CO)C[C@H]2C)cc1	-22.9	·	-12.9
NC(=O)c1ccccc1NC(=O)COc1ccc2oc3c(c2c1)CCCC3	·	-0.4	20.7
Cc1nnc(SCC(=O)Nc2cccc3ccccc23)s1	·	2.1	7.1
FC(F)(F)c1ccc(-c2n[nH]c(=S)s2)nc1	-23.7	-8.7	43.8
C[C@@H]1CN([C@@H](C)CO)C(=O)Cc2cc(NS(=O)(=O)c3ccc(Cl)cc3)ccc2O[C@@H]1CN(C)Cc1ccc(-c2ccccc2)cc1	7.7	1.6	22.2
Cc1nnc(SCC(=O)Nc2cccc(F)c2)s1	·	·	40.4
C[C@H](CO)N1C[C@H](C)[C@H](CN(C)Cc2ccncc2)Oc2c(NC(=O)c3nc4ccccc4s3)cccc2C1=O	24.1	-7.0	88.5*
CCc1cc(Br)cc(C)c1NC(=O)CSc1nnc(-c2ccncc2)n1-c1ccccc1	·	-2.5	28.1
CC(C)(C)NC(=O)[C@H]1C[C@H]2CCCC[C@H]2CN1C(=O)C12CC3CC(CC(C3)C1)C2	-17.5	5.8	17.1
CCOC(=O)c1c(NC(=O)CN2C(=O)COc3ccc(Cl)cc32)sc2c1CCCC2	·	·	41.1
O=C(CSc1nnnn1-c1ccccc1)Nc1ccc(Oc2ccccc2)cc1	·	1.4	-2.8
Cc1nnc(SCC(=O)Nc2ccc(F)c(F)c2F)s1	·	1.2	16.0
C[C@H]1CN([C@@H](C)CO)C(=O)c2cc(NC(=O)Nc3ccc(C(F)(F)F)cc3)ccc2O[C@H]1CN(C)C(=O)Nc1ccc(F)cc1	8.0	-0.4	76.3
C[C@H]1CN([C@@H](C)CO)C(=O)Cc2cc(NC(=O)Nc3ccc4c(c3)OCO4)ccc2O[C@@H]1CN(C)CC1CCCCC1	-43.4	1.8	92.0*
C[C@H]1CN([C@@H](C)CO)C(=O)c2cccc(NC(=O)c3nc4ccccc4s3)c2O[C@H]1CN(C)Cc1ccc(C(F)(F)F)cc1	-4.3	-2.9	49.5
C[C@H]1CN([C@@H](C)CO)C(=O)Cc2cc(NS(=O)(=O)c3ccc(F)cc3)ccc2O[C@@H]1CN(C)Cc1ccc(Oc2ccccc2)cc1	-7.7	-2.3	95.9*
CC(C)CCCC(C)(O)c1ccc(C(=O)O)cc1O (configuration not stated)	-24.8	1.0	-1.3
Cc1cc(C(=O)Nc2cccc3c2O[C@H](CN(C)Cc2ccc(Oc4ccccc4)cc2)[C@@H](C)CN([C@H](C)CO)C3=O)n(C)n1	?	-5.4	111.1*
COc1ccc(NC(=O)NCc2ccc(C(=O)O)cc2)c(OC)c1	·	3.4	7.8
COc1ccc(-c2cc(C(F)(F)F)n3nc(C(=O)NCCN4CCOCC4)c(Br)c3n2)cc1	·	·	-1.6
C=C1C(=O)OC2CC1C(OC(C)=O)C/C(C)=C\CC/C(C)=C\CC[C@]2(C)O (some centres not stated)	87.5*	·	111.2*
COc1c(Cl)cc(C(=O)Nc2sc3c(c2C(=O)NCc2cccnc2)CCCC3)cc1Cl	·	·	35.9
COc1cc2c(cc1NC(=O)CCOc1ccc(C)cc1)oc1ccccc12	·	·	4.0
C[C@@H]1CN([C@H](C)CO)C(=O)c2cccc(NC(=O)Nc3ccc(C(F)(F)F)cc3)c2O[C@H]1CN(C)C(=O)Nc1cccc2ccccc12	-3.9	·	83.5*
CSc1cccc(NC(=O)c2cc3c(ccc4ccccc43)o2)c1	-102.4	0.6	19.6
COc1ccc(C(NC(C)=O)c2ccc3cccnc3c2O)cc1OC (configuration not stated)	·	-10.8	106.9*
